# Compound activity as filed in PubChem BioAssay.
# Hits are enriched below; roughly 11% of the tested compounds scored in any of these assays.
# HP1b binding inh: HTS for Inhibitors of HP1-beta Chromodomain Interactions with Methylated Histone Tails | Chromobox protein homolog 1 (Homo sapiens), P83916 | AlphaScreen HP1-beta / biotin-H3K9me3 peptide binding | Potency, µM (series often up to 114 µM), for the others: at the highest dose activity change, negative = inhibition, actives largely listed as inhibitors | actives 0.56% (n = 390,000) | AID 540317, 2011; also: nearly all actives have a fitted effect of over 70% in size
#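 AlphaScreen: HP1-beta (50 nM) preformed 30 min with biotin-H3(1-18)K9me3 peptide (50 nM) in PBS pH 7.4, 0.01% Tween-20. Compound added for 30 min at RT, then streptavidin donor/nickel chelate acceptor beads (10 ug/mL) for 30 min.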
# JMJD2A Tudor inh: qHTS Assay for Inhibitors of JMJD2A-Tudor Domain; AlphaScreen JMJD2A-Tudor / H3K4me3 peptide binding; Lysine-specific demethylase 4A (Homo sapiens), O75164; actives 4.4% (n = 390,000); Potency, µM (titrated, usually from 114 µM), without a hit: at the highest dose activity change, negative = inhibition, usual class: inhibitors; also: % is scaled to controls: 0 for no effect and ±100 for the full control effect; nearly all actives have a fitted effect of over 50% in size
# L3MBTL1 block: qHTS Assay for the Inhibitors of L3MBTL1 | Lethal(3)malignant brain tumor-like protein 1 (Homo sapiens), Q9Y468 | AlphaScreen L3MBTL1–H3K9me1 peptide binding | Potency, µM (top dose mostly 57.1 µM), inactives show at the top dose activity, negative = inhibition, usual class: inhibitors | actives 0.66% (n = 230,000) | AID 485360, 2010; also: % is scaled to controls: 0 for no effect and ±100 for the full control effect; nearly all actives have a fitted effect of over 60% in size
#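 Read-out is AlphaScreen signal from streptavidin donor and nickel chelate acceptor beads (10 ug/mL final each) bridging L3MBTL1 (50 nM) and biotinylated K9-monomethylated H3(1-15) peptide (75 nM), after 30 min compound exposure at room temperature.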
# BAZ2B block: qHTS Assay for Inhibitors of BAZ2B; AlphaScreen BAZ2B-H3K14Ac peptide displacement; actives 4.4% (n = 360,000); AID 504333, 2011; Potency, µM (titrated, usually from 114 µM), for inactives: top-dose activity change, negative = inhibition, most hits filed as inhibitors; Bromodomain adjacent to zinc finger domain protein 2B (Homo sapiens), Q9UIF8; also: % is scaled to controls: 0 for no effect and ±100 for the full control effect; nearly all actives have a fitted effect of over 60% in size
# Target sequence (Q9UIF8 whole entry, looked up, the tested form may be a part): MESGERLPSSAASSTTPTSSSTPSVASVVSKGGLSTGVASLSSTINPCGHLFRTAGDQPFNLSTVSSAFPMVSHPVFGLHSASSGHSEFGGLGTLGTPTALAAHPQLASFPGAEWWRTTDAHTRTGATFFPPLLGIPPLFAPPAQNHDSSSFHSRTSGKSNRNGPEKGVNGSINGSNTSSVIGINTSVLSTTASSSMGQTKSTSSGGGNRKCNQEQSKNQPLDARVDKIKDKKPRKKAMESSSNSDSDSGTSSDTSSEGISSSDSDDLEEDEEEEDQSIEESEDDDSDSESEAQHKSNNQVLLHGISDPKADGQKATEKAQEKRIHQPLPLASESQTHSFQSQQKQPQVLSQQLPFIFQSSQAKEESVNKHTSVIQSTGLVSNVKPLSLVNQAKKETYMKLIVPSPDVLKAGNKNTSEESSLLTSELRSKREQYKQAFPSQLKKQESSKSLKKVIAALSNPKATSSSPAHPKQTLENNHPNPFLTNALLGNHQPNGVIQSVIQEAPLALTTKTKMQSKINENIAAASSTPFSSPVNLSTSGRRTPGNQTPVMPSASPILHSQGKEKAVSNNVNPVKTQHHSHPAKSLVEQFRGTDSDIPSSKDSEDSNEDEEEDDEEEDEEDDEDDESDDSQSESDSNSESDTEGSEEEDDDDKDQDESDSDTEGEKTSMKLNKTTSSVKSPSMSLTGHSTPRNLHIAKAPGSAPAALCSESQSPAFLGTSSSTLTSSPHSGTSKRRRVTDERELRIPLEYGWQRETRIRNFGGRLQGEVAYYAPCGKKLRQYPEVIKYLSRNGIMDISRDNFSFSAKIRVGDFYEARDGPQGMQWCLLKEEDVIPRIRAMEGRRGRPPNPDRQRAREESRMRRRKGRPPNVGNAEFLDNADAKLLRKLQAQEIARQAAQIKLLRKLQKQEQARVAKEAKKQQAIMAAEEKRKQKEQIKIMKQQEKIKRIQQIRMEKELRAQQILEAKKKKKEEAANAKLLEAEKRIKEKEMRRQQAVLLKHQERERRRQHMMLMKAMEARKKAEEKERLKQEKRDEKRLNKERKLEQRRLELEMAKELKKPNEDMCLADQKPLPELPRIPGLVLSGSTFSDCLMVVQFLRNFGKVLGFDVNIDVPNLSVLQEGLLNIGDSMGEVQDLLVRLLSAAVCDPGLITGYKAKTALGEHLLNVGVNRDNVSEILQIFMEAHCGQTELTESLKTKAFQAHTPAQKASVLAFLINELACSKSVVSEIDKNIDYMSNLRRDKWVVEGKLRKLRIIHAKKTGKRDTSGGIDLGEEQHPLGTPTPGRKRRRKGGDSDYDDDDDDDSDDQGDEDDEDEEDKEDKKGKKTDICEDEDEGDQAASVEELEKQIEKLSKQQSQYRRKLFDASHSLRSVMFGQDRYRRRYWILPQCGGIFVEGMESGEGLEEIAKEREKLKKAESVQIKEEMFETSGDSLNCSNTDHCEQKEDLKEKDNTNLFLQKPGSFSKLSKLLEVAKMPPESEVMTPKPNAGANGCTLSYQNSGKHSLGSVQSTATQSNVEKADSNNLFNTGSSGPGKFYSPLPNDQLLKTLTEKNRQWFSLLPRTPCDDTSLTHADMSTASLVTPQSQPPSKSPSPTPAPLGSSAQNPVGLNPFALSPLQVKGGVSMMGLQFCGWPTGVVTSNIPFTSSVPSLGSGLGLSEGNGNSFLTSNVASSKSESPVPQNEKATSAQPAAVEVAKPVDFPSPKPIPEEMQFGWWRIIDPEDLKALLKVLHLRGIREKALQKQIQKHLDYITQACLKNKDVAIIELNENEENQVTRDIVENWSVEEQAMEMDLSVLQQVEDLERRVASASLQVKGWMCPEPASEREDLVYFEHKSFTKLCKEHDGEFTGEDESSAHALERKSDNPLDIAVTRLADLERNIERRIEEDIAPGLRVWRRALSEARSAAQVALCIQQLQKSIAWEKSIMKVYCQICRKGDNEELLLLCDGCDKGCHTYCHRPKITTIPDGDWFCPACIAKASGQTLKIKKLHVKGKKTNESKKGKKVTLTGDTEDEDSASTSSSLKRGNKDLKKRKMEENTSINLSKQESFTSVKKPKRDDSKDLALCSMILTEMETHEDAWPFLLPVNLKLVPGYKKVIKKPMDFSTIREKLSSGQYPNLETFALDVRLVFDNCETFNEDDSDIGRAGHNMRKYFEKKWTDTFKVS
#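 Compounds, titrated to a top concentration of 110 uM, were incubated 30 min at room temperature with preformed BAZ2B/acetyl-K14 H3 peptide complex (50 nM each). Proximity signal was measured by AlphaScreen after 20 min with beads.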
# G9a block: qHTS Assay for Inhibitors of Histone Lysine Methyltransferase G9a | AID 504332, 2011 | G9a H3K9 monomethylation, AlphaScreen, 2 h | actives 8.8% (n = 350,000) | Potency, µM (series often up to 102 µM), for inactives: top-dose activity, negative = inhibition, most hits filed as inhibitors; also: % is scaled to controls: 0 for no effect and ±100 for the full control effect; nearly all actives have a fitted effect of over 75% in size
#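 Compounds were preincubated with 20 nM G9a for 15 min, after which biotinylated H3K9 peptide (500 nM) and SAM (20 uM) started a 2 h room-temperature reaction. Monomethylated product was quantified by antibody-based AlphaScreen chemiluminescence.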
# An asterisk follows results filed as active; ? = inconclusive; . = no result given; [ ] = remark or other dose. Calls follow the shape of the dose curve; as a rule, active = well fitted inhibition curve with a large enough effect; inconclusive = small, poorly fitted or top-dose-only effect; inactive = no such curve, though single readings can be large or run the other way. Potency is read from the fitted curve at half-maximal effect.
SMILES,HP1b binding inh,JMJD2A Tudor inh,L3MBTL1 block,BAZ2B block,G9a block
O=C(Nc1ccc(-c2nc3cc(NC(=O)c4ccc(F)cc4)ccc3o2)cc1)c1ccc(F)cc1,-11%,-25%,.,8%,6%[59 µM]
Cc1cccc(OCCn2c(=S)[nH]c3ccccc32)c1,-61%,?,?,?,1.6µM*
CC1=C([N+](=O)[O-])C(c2cccc(Br)c2)C2=C(N1)c1ccccc1C2=O (stereo not given),?,16µM*,.,14µM*,-21%[2.33 µM]
O=C(N/N=C/c1ccccn1)c1ccc(NC(=O)c2cccc([N+](=O)[O-])c2)cc1,48%,-2%[11.4 µM],46%,11%,?
N#C/C(=N\Nc1cccc(C(F)(F)F)c1)C(=O)c1csc(-c2cccnc2)n1,3%,?,?,28µM*,?
Cc1nnc(NC(=O)CC(NC(=O)C(F)(F)F)c2ccccc2)s1 (stereo not given),-1%,-17%,3%,-3%,40µM*
O=c1[nH]c2ccc(NCc3ccccc3OCc3ccc(Cl)cc3)cc2[nH]1,?,28µM*,?,22µM*,25µM*
CN1/C(=C\C(=O)c2ccccc2Cl)c2ccccc2CC1(C)C,36%,-2%[57.1 µM],-28%,?,?
N#Cc1ccc(-c2ccco2)nc1SCc1ccccc1,42%,84%,41%,18%,28µM*
CCOC(=O)COc1cc(-n2c(=S)[nH]c3cc(OC)c(OC)cc3c2=O)c(Cl)cc1Cl,-7%,?,0.71µM*,-19%,-2%
CCOc1cc(Br)c(C2C(C(=O)OC)=C(C)NC3=C2C(=O)c2ccccc23)cc1OCC (stereo not given),-25%,-30%,.,32µM*,18µM*
Cc1cc(-c2ccc(C)c(S(=O)(=O)NC(c3cccs3)C(C)C)c2)on1 (stereo not given),8%,-15%,.,-12%,-3%[59 µM]
Cc1ccc(NC(=O)N(Cc2cn(C)c3ccccc23)C2CCCCC2)cc1C,8%,-31%,.,.,-11%[59 µM]
FC(F)(F)c1nc(=S)c2ccccc2[nH]1,?,50µM*,.,8%,67%
Fc1ccc(Nc2nc(N3CCOCC3)nc(N3CCOCC3)n2)cc1,33%,?,.,?,45µM*
c1ccc(CN2CCN(c3nc(NCc4ccco4)c4ccccc4n3)CC2)cc1,-16%,?,.,50µM*,?
Cc1cccc(C)c1NC(=O)c1ccc2c(c1)N(Cc1cccc(Cl)c1)C(=O)c1ccccc1S2=O (stereo not given),63%,-19%,.,12%,28%[59 µM]
O=C(Nc1cccc(Cl)c1)c1ccc2nc(CCc3ccccc3)oc2c1,16%[57 µM],-5%,.,4%,0%[59 µM]
Clc1ccccc1CSc1nnc(C2CCNCC2)o1,66%,1%,.,-17%,-3%[59 µM]
COc1ccc(-c2nnc(SCc3cccc(C)c3)n2N)cc1,18%,17%,0%,2%,16%[59 µM]
Cc1ccc2oc3c(c(=O)c2c1)C(c1ccc(F)cc1)N(Cc1ccc2c(c1)OCO2)C3=O (stereo not given),26%,-4%,.,-3%,-23%[59 µM]
